# Experimental data: PubChem BioAssay AID2283105 (EPA ToxCast)
# Calls of active or inactive are those of the source. How the source made its calls: active means hit-call score of the fitted dose curve at least 0.9, where 1 is the maximum; inactive means score below 0.9.
# Biological target: human CYP2E1, CYP2E1 (gene 1571) (UniProt P05181)
# Experiment: NVS_ADME_hCYP2E1: NovaScreen (NVS) CYP450-related Enzyme Activity (ADME) Assay for human CYP2E1
# Method: NVS_ADME_hCYP2E1 is a biochemical, single-readout assay that uses extracted gene-proteins in a cell-free assay. Measurements were taken 0.5 hour after chemical dosing in a 96-well plate.NVS_ADME_hCYP2E1 is one of one assay component(s) measured or calculated from the NVS_ADME_hCYP2E1 assay. It is designed to make measurements of enzyme activity, a form of enzyme reporter, as detected with fluorescence intensity signals by Fluorescence technology.Data from the assay component NVS_ADME_hCYP2E1 was analyzed into 1 assay endpoint. This assay endpoint, NVS_ADME_hCYP2E1, was analyzed in the positive analysis fitting direction relative to Acetonitrile as the negative control and baseline of activity. Using a type of enzyme reporter, loss-of-signal activity can be used to understand changes in the enzymatic activity as they relate to the gene CYP2E1. Furthermore, this assay endpoint can be referred to as a primary readout, because this assay has produced multiple assay endpoints where this one serves a enzymatic activity function. To generalize the intended target to other relatable targets, this assay endpoint is annotated to the cyp intended target family, where the subfamily is xenobiotic metabolism. […]
# human CYP2E1, CYP2E1 (gene 1571), sequence (P05181 whole entry, looked up): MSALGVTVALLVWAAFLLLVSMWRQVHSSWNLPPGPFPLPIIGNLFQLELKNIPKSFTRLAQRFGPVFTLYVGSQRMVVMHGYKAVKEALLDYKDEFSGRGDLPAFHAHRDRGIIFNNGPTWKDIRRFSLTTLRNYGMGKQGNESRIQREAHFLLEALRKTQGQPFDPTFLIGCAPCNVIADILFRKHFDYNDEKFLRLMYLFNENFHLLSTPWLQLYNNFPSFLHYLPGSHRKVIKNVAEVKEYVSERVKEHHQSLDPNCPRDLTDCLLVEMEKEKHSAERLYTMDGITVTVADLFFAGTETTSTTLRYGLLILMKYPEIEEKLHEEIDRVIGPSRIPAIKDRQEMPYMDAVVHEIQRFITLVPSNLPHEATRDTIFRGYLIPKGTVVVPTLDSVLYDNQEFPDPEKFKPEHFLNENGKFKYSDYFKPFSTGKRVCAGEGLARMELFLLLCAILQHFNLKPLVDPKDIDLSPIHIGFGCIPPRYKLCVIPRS
smiles,measurement,value
N#CSCSc1nc2ccccc2s1,AC50,5.32 µM (active)
